# Data: PubChem BioAssay (Tox21)
# Results filed as inconclusive are left out. The source made the active and inactive calls. Calls follow the shape of the dose curve; as a rule, active = well fitted activation curve with a large enough effect in the repeat runs; inconclusive = weak or mixed curves; inactive = no such curve, though single readings can be large or run the other way.
# Molecular target: Nuclear receptor subfamily 1 group I member 2 (Rattus norvegicus) (UniProt Q9R1A7)
# Experiment: Rat pregnane X receptor (rPXR) activation by small molecules, qHTS assay (AID 1346983); also: nearly all actives have a fitted effect of over 20% in size
# Details: rPXR luciferase reporter cells, One-Glo luminescence, 24 h; max activation: active compounds read high
# How it was run: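 Luminescent readout (One-Glo luciferase, 30 min room temperature) followed 24 hr compound treatment at 37 C of rPXR cells plated 2,000 per well and preincubated 5hr; qHTS format with compounds delivered in DMSO.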
# % is scaled to controls: 0 for no effect and ±100 for the full control effect.
# Chain of Nuclear receptor subfamily 1 group I member 2 (Rattus norvegicus) (Q9R1A7 whole entry, looked up): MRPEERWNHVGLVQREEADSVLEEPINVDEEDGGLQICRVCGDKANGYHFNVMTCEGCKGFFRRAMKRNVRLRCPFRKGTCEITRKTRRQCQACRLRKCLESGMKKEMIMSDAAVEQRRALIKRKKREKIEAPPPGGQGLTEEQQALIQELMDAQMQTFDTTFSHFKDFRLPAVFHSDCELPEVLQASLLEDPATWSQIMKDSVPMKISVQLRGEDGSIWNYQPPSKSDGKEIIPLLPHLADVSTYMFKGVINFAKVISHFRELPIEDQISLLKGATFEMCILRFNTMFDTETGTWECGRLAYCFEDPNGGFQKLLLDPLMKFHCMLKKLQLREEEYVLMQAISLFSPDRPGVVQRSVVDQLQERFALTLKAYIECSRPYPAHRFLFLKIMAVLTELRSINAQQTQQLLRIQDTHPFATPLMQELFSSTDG
row,SMILES,max activation
1,CCN(CC)CCNC(=O)COc1ccc(Cl)cc1,-3.06% (inactive)
2,CCOC(=O)[C@H](CCc1ccccc1)N[C@@H](C)C(=O)N1Cc2cc(OC)c(OC)cc2C[C@H]1C(=O)O,-0.0593% (inactive)
3,CO[C@@]1(NC(=O)CSCC#N)C(=O)N2C(C(=O)O)=C(CSc3nnnn3C)CS[C@@H]21,-3.26% (inactive)
4,CCOC(=O)c1ccccc1O,-7.66% (inactive)

# Molecular target: Nuclear receptor subfamily 1 group I member 2 (Homo sapiens) (UniProt O75469)
# Experiment: CYP3A4 induction through human pregnane X receptor (PXR) by small molecules, qHTS assay (AID 1346984); also: nearly all actives have a fitted effect of over 40% in size
# Details: DPX-2 HepG2 PXR, CYP3A4-luciferin luminescence, 24 h; series mostly up to 46.1 µM; activation: at the top concentration
# How it was run: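 DPX-2 HepG2 cells carrying a PXR response element and CYP3A4-promoter luciferase construct, treated with compounds 24 hr at 37C. Then P450-Glo CYP3A4 Luciferin-IPA substrate (3uM final) for 3 hr at 37C, One-Glo added, luminescence read.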
row,SMILES,activation
1,CCC(=O)Nc1ccc(O)cc1,-0.799% (inactive)
2,CC(=O)Oc1cc(C(C)C)c(OCCN(C)C)cc1C,11.6% [at 20.6 µM] (inactive)
3,O=c1[nH]cnc2c1ncn2[C@@H]1O[C@H](CO)[C@@H](O)[C@H]1O,-11.8% (inactive)
4,N#Cc1ccc(C(c2ccc(C#N)cc2)n2cncn2)cc1,3.66% [at 20.6 µM] (inactive)
5,NS(=O)(=O)c1cc(-c2nn[nH]n2)c(NCc2cccs2)cc1Cl,2.95% (inactive)
6,Cc1c(-c2ccccc2)oc2c(C(=O)OCCN3CCCCC3)cccc2c1=O,-5.97% [at 20.6 µM] (inactive)
7,OCc1ccccc1O,-3.29% (inactive)
8,C[C@@H]1CN(c2c(F)c(F)c3c(=O)c(C(=O)O)cn(C4CC4)c3c2F)C[C@H](C)N1,-6.85% (inactive)
9,CC(=O)N(CC(O)CN(C(C)=O)c1c(I)c(C(=O)NCC(O)CO)c(I)c(C(=O)NCC(O)CO)c1I)c1c(I)c(C(=O)NCC(O)CO)c(I)c(C(=O)NCC(O)CO)c1I (configuration not stated),8.02% [at 20.6 µM] (inactive)
10,CC(C)O,-3.02% (inactive)
11,CN1CCN(c2c(F)cc3c(=O)c(C(=O)O)cn(CCF)c3c2F)CC1,3.01% (inactive)
12,CN1CCN(c2c(F)cc3c(=O)c(C(=O)O)cn4c3c2SCC4)CC1,-1.14% (inactive)
13,Cc1nnc(SCC2=C(C(=O)O)N3C(=O)[C@@H](NC(=O)Cn4cnnn4)[C@H]3SC2)s1,-5.25% (inactive)
